Reference: PubChem BioAssay
“And” between values parts separate entries of the source, which are not always exact repeats. Identical values can stand only once. The source made the active and inactive calls.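 How the source made its calls, unless noted: active means compounds whose cell count with miR-34 switched on is under 0.7 times the count with it off; inactive means the rest.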

Key:
[1] = sensitizers of A549 cells to miR-34 induction, primary screen, imaging, A549 dox-inducible miR-34, nuclei and caspase counts (AID 1347080); settings: A549 miR-34 inducible, Hoechst nuclei count, 48 h; further: test concentration not given here
[2] = survival rescue of mitochondrial mutant cells in low glucose, primary screen, MELAS cybrids, Rieske KO mouse fibroblasts, CellTiter-Glo (AID 1508586;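 active means mean z-score across replicates of 1.96 or higher in either the MELAS or the Rieske mutant cell line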;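 further: test concentration not given here; z relative to plate mean and SD of compound and empty wells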)
[3] = viability rescue of complex I mutant cybrids, primary screen, cell-based, galactose medium, ATP luminescence (AID 1645843;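 active means z-score of at least 1.8 in each of two replicates, scored against plate mean and spread of sample wells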;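 further: positive z means more ATP and so rescue of galactose-driven cybrid death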); settings: complex I mutant cybrid cells, 72 h, stronger effect = higher value
[4] = stronger effect = lower value, cell number ratio, induced over uninduced
[5] = measured here: relative caspase fold change +Dox/-Dox
[6] = measured here: total cells with miR-34 induction, stronger effect = lower value
[7] = measured here: total cells without miR-34 induction
[8] = MELAS cybrid survival, CellTiter-Glo 48 h, stronger effect = higher value
[9] = Rieske KO mouse fibroblast survival, CellTiter-Glo 72 h

Compound | fold change [1, 4] | fold change [1, 5] | cell count [1, 6] | cell count [1, 7] | z-score [2, 8] | z-score [2, 9] | z-score [3]
O=C(Nc1n[nH]c(-c2ccccc2)n1)N1CCN(c2ccc(F)cc2)CC1 | 0.826 (inactive) | 1.21 | 6770 | 8190 | -0.373 | 4.03 | 0.11 (inactive)
O=C1CC(c2ccc(O)cc2)Oc2cc(O)ccc21 (stereo not given) | 0.9 (inactive) | 0.718 | 8540 | 9500 | 0.67 (inactive) | -0.313 | 0.305 (inactive)
O=C1CN(c2ncnc3sccc23)CCN1C1CCCC1 | 0.857 (inactive) | 1.28 | 8070 | 9410 | -1.24 (inactive) | -0.154 | 1.98 (inactive)
Cc1cc(NC(=O)Cn2ncc3cc(-c4ccc(F)c(F)c4)ccc32)n(C)n1 | 0.877 (inactive) | 0.515 | 4810 | 5490 | 0.668 (inactive) | -0.0382 | 0.765 (inactive)
COc1ccc(CN(C)C(=O)Nc2nc(-c3ccccc3)ns2)cc1 | 0.886 (inactive) | 1.46 | 6810 | 7690 | -0.0703 (inactive) | 0.35 | 0.77 (inactive)
O=c1c2nccnc2ncn1Cc1ccc2nsnc2c1 | 0.878 (inactive) | 1.36 | 8120 | 9250 | -0.0326 (inactive) | -0.667 | -0.53 (inactive)
O=C(O)c1ccc(-c2ccccc2C(F)(F)F)o1 | 0.879 (inactive) | 0.45 | 8380 | 9530 | 0.000745 (inactive) | -0.553 | 0.155 (inactive)
O=c1c2nccnc2ncn1Cc1scnc1-c1ccccc1 | 0.893 (inactive) | 0.515 | 8870 | 9940 | -0.26 (inactive) | -0.294 | -0.445 (inactive)
CCC1C(=O)N(C)CCN1C(=O)Nc1nc(C)ns1 (stereo not given) | 1.02 (inactive) | 1.35 | 8670 | 8510 | -0.0427 (inactive) | -0.105 | -0.49 (inactive)
CCOC(=O)c1c(C)nn(-c2ccc(N)cc2)c1C | 0.897 (inactive) | 0.586 | 8580 | 9570 | -0.251 (inactive) | -0.884 | -0.7 (inactive)
Cc1ncc(-c2cc(C(=O)N(C)Cc3csc(C)n3)c3ccc(F)cc3n2)cn1 | 0.883 (inactive) | 2.05 | 8360 | 9470 | -0.361 (inactive) | -0.299 | -0.38 (inactive)
CN(C)CCOc1ccc(C(=C(CCCl)c2ccccc2)c2ccccc2)cc1 | 0.778 (inactive) and 1.03 (inactive) | 1.46 and 0.374 | 3730 and 7050 | 4790 and 6850 | -0.446 (inactive) | -0.000629 | -1.88 (inactive)
CN(C)C(=O)c1cc(-c2cnc(-c3ccccn3)nc2)nc2cc(F)ccc12 | 0.875 (inactive) | 1.98 | 8570 | 9790 | -0.444 (inactive) | -0.334 | -0.41 (inactive)
CC(C)n1cc(-c2cc(C(=O)N(C)Cc3ccncc3)c3cc(F)ccc3n2)cn1 | 0.953 (inactive) | 1.49 | 7910 | 8290 | -1.09 (inactive) | 0.3 | -0.295 (inactive)
COc1cccc2ccc(-c3coc4ccccc4c3=O)nc12 | 0.946 (inactive) | 0.913 | 7730 | 8170 | -0.341 (inactive) | 0.246 | 2.79 (active)
COc1cc(CC2COC(=O)C2Cc2ccc(O)c(OC)c2)ccc1O (stereo not given) | 0.888 (inactive) | 0.681 | 8440 | 9500 | -1.09 (inactive) | -0.0925 | -0.07 (inactive)
CCNc1ncc(-c2cc(C(=O)N(C)CCN(C)C)c3cc(F)ccc3n2)cn1 | 0.912 (inactive) | 2.18 | 8760 | 9610 | -0.0763 (inactive) | -0.44 | -0.56 (inactive)
Cc1nc2cc(C(=O)N(C)Cc3cc(-c4cccnc4)no3)ccc2s1 | 0.86 (inactive) | 2.36 | 6380 | 7420 | -0.957 (inactive) | -0.223 | -0.55 (inactive)
Nc1nc(NCc2ccncc2)c2cn[nH]c2n1 | 0.931 (inactive) | 0.844 | 8290 | 8900 | -0.45 (inactive) | -0.366 | -0.535 (inactive)
O=C(NCCc1nc2ccc(F)cc2[nH]1)c1cnccn1 | 0.896 (inactive) | 1.56 | 8500 | 9500 | 0.845 (inactive) | -0.308 | -0.435 (inactive)
CCOC(=O)c1c(C)n[nH]c1C | 0.871 (inactive) | 0.655 | 8840 | 10200 | 0.691 (inactive) | -0.58 | 0.425 (inactive)
Nc1nc(NC(Cn2ccnc2)c2ccccc2)c2cn[nH]c2n1 (stereo not given) | 0.958 (inactive) | 1.04 | 9810 | 10200 | -0.353 (inactive) | -0.318 | -0.495 (inactive)
OC1(CNc2ncnc3nc[nH]c23)C2CC3CC(C2)CC1C3 (stereo not given) | 0.887 (inactive) | 0.873 | 8560 | 9650 | -0.357 (inactive) | -0.0569 | -0.575 (inactive)
CN(Cc1noc(C2CCCC2)n1)C(=O)c1nc(=O)[nH]c2ccccc12 | 0.914 (inactive) | 1.01 | 8520 | 9320 | -0.339 (inactive) | 0.124 | -0.525 (inactive)
O=C(O)CSc1nnc(-c2ccc([N+](=O)[O-])o2)o1 | 0.911 (inactive) | 0.48 | 8530 | 9370 | -1.16 (inactive) | 0.209 | 0.17 (inactive)
O=C1CN(c2ncnc3sccc23)CCN1Cc1cccc(F)c1 | 0.826 (inactive) | 1.63 | 4730 | 5730 | -0.104 (inactive) | 0.0557 | 3.78 (active)
O=S(=O)(Nc1cc(-c2cccs2)nn1-c1ccc(F)cc1)c1cccc(F)c1 | 0.903 (inactive) | 0.956 | 7390 | 8190 | 0.0617 (inactive) | 0.524 | -1.46 (inactive)
CC1OC(OC2C(CO)OC(OC3C(CO)OC(O)C(O)C3O)C(O)C2O)C(O)C(O)C1NC1C=C(CO)C(O)C(O)C1O (stereo not given) | 0.923 (inactive) and 1.03 (inactive) | 1.2 and 0.703 | 9530 and 7300 | 10300 and 7090 | -0.375 (inactive) | -0.157 | 0.475 (inactive)
Cn1nc(NC(=O)Cn2ccc(-c3ccco3)n2)c2ccccc21 | 0.861 (inactive) | 2.39 | 7120 | 8270 | 1.07 (inactive) | 0.074 | 0.205 (inactive)
Cc1csc(CNc2nccc(-c3cnn(-c4ccccc4)c3)n2)n1 | 0.775 (inactive) | 1.81 | 4550 | 5870 | -0.292 (inactive) | 0.283 | -0.175 (inactive)
